Assay [1] has as its target Nuclear respiratory factor 1 (Homo sapiens) (UniProt Q16656). The assay is described as follows: ATG_NRF1_CIS: Attagene CIS-FACTORIAL HepG2 Assay for human Nuclear Respiratory Factor 1 (NRF1) Orphan Gene (AID 2282987). Particulars: HepG2 NRF1 cis-element reporter, Attagene multiplex; actives raise or lower the signal. A digest of the protocol:
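Endogenous NRF1-driven reporter transcription measured in transiently transfected human HepG2 liver cells. Readout: reporter mRNA by RT-PCR and capillary electrophoresis with fluorescence detection, 24 h post-dosing. Gain or loss of signal fitted relative to DMSO baseline.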

Assay [2] is described as follows: ATG_NFI_CIS: Attagene CIS-FACTORIAL HepG2 Assay for human Nuclear Factor I (NFI) (AID 2282989). Particulars: HepG2 cis-regulatory reporter, NFI response element transcription; actives raise or lower the signal. The procedure, abridged:
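After transient transfection of HepG2 with cis-promoter reporter constructs and 24 h dosing, RNA is reverse-transcribed, amplified, 6-FAM end-labelled and HpaI-digested before capillary analysis. Bidirectional curve fitting against DMSO.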

The target of assay [3] is Myc proto-oncogene protein (Homo sapiens) (UniProt P01106). The assay is described as follows: ATG_Myc_CIS: Attagene CIS-FACTORIAL HepG2 Assay for human Myelocytomatosis (Myc) Proto-Oncogene Transcription Factor (AID 2282990). Particulars: HepG2, Attagene cis-reporter transcription factor activity; actives raise or lower the signal. A digest of the protocol:
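Cells of the HepG2 human liver line bear multiple cis-driven reporter transcription units. Reporter mRNA after 24 h exposure is reverse-transcribed, amplified, labelled and resolved by capillary electrophoresis, with gain- or loss-of-signal fitting relative to DMSO.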

A short description of assay [4]: ATG_NF_kB_CIS: Attagene CIS-FACTORIAL HepG2 Assay for human Nuclear Factor Kappa B (NF-kB) (AID 2282991). Particulars: HepG2 Attagene cis-factorial NF-kB reporter mRNA; actives raise or lower the signal. A digest of the protocol: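 Read-out: reporter transcript levels quantified by RT-PCR plus capillary electrophoresis of 6-FAM-labelled, HpaI-cut fragments. Transfected HepG2 cells, 24 h compound exposure, endogenous NF-kB-driven cis element; gain or loss scored versus DMSO.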

Assay [5] can be described thus: ATG_Oct_MLP_CIS: Attagene CIS-FACTORIAL HepG2 Assay for human Octamer-Binding Transcription Factor (Oct) (AID 2282993). Particulars: HepG2 Attagene cis-factorial Oct reporter, mRNA; actives raise or lower the signal. The procedure, abridged: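 Cells of the HepG2 line express promoter-controlled reporter sequences whose mRNA levels, after 24 h treatment, are measured by RT-PCR and capillary electrophoresis. Increases and decreases are scored relative to DMSO.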

For assay [6], the target named is Cellular tumor antigen p53 (Homo sapiens) (UniProt P04637). The assay is described as follows: ATG_p53_CIS: Attagene CIS-FACTORIAL HepG2 Assay for human p53 Transcription Factor (AID 2282994). Particulars: HepG2 p53 cis-element reporter, Attagene mRNA; actives raise or lower the signal. A digest of the protocol:
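Steps: transfect HepG2 with multiplexed cis reporter constructs; dose chemicals 24 h; extract RNA, reverse-transcribe, PCR-amplify reporter sequences; FAM-label, HpaI-digest, resolve fragments by CE. Activity fitted both directions relative to DMSO.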

Assay [7] is described as follows: BSK_3C_TissueFactor: BioMAP Diversity Plus: 3C Assay for Tissue Factor Biomarker Activity (AID 2282997). Particulars: BioMAP 3C HUVEC, tissue factor biomarker readout; actives raise or lower the signal. The procedure, abridged: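 After a 24 h chemical exposure of primary human umbilical vein endothelial cells, Tissue Factor levels were quantified by ELISA.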
A short description of assay [8]: BSK_3C_uPAR: BioMAP Diversity Plus: 3C Assay for Urokinase-type plasminogen activator receptor (uPAR) Biomarker Activity (AID 2282998). Particulars: BioMAP 3C HUVEC, uPAR biomarker ELISA; actives raise or lower the signal. The procedure, abridged: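 Endothelial primary cells of human umbilical vein origin received test chemical; 24 h later uPAR was assayed by ELISA. Fitting was bidirectional, DMSO as negative control.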

Assay [9] is described as follows: BSK_3C_VCAM1: BioMAP Diversity Plus: 3C Assay for Vascular cell adhesion molecule 1 (VCAM1) Biomarker Activity (AID 2282999). Particulars: BioMAP 3C HUVEC, VCAM1 ELISA, cytokine-stimulated; actives raise or lower the signal. A digest of the protocol: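 Activity fitted in both directions relative to DMSO, with ELISA measurement of the surface marker on primary HUVEC (3C) at 24 h post-treatment; parallel SRB staining (0.1% SRB, TCA-fixed, 560 nm) flagged overt cytotoxicity.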

Assay [10] is described as follows: BSK_4H_Eotaxin3: BioMAP Diversity Plus: 4H Assay for Eotaxin 3 Biomarker Activity (AID 2283000).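 Also: CCL26 protein level quantified by ELISA in parallel with SRB cytotoxicity check.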 Particulars: primary human endothelial cells (HUVEC); actives raise or lower the signal. A digest of the protocol: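 Chemicals were added to human umbilical vein endothelium cultures, and Eotaxin-3 was quantified by ELISA at 24 h. Values were derived by bidirectional fitting with DMSO serving as negative control and activity baseline.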

Assay [11] has as its target human Peroxisome Proliferator-activated Receptor alpha (PPARa), PPARA (gene 5465) (UniProt Q07869). The assay is described as follows: ATG_PPARa_TRANS: Attagene TRANS-FACTORIAL HepG2 Assay for human Peroxisome Proliferator-activated Receptor alpha (PPARa) (AID 2283001; active = hit-call score of the fitted dose curve at least 0.9, where 1 is the maximum;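 as to AC50: potency for gain of reporter signal over DMSO so agonist or activator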). A digest of the protocol: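 Reporter transcripts quantified by RT-PCR plus capillary electrophoresis after 24 h treatment, fitted upward relative to DMSO. Cells: human HepG2 transiently carrying multiple GAL4-UAS reporter units driven by NR-Gal4 chimeras.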

Read-out in assay [12]: Intercellular Adhesion Molecule 1 (ICAM1), ICAM1 (gene 3383)
The assay is described as follows: BSK_3C_ICAM1: BioMAP Diversity Plus: 3C Assay for Intercellular Adhesion Molecule 1 (ICAM1) Biomarker Activity (AID 2283003). Particulars: primary human endothelial cells (HUVEC); actives raise or lower the signal. A digest of the protocol: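 Chemicals are dosed onto primary human umbilical vein endothelium (3C system). After 24 h, ICAM-1 is measured by ELISA, and responses are fitted bidirectionally relative to DMSO.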

The target of assay [13] is human Retinoic Acid Receptor beta (RARb), RARB (gene 5915) (UniProt P10826). The assay is described as follows: ATG_RARb_TRANS: Attagene TRANS-FACTORIAL HepG2 Assay for human Retinoic Acid Receptor beta (AID 2283004; active = hit-call score of the fitted dose curve at least 0.9, where 1 is the maximum). A digest of the protocol:
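Transient transfection of HepG2 with multiple reporter units → chemical dosing, 24 h → total RNA isolation → RT with oligo(dT) → reporter-specific PCR, 6-FAM primer extension, HpaI digest → capillary electrophoresis. Positive direction vs DMSO control.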

The target in assay [14] is Retinoic acid receptor alpha (Homo sapiens) (UniProt P10276). The assay is described as follows: ATG_RARa_TRANS: Attagene TRANS-FACTORIAL HepG2 Assay for human Retinoic Acid Receptor alpha (RARa) (AID 2283005; active = hit-call score of the fitted dose curve at least 0.9, where 1 is the maximum). A digest of the protocol:
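Reporter transcripts, measured by RT-PCR with fluorescent labeling and capillary electrophoresis after 24 h dosing, reflect activity of an exogenous human RARa–GAL4 fusion in transiently transfected HepG2. Fitted for increase relative to DMSO.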

Assay [15] is described as follows: BSK_3C_Proliferation: Cell Proliferation Assessment in the BioMAP Diversity Plus: 3C Assay (AID 2283006). Particulars: primary human endothelial cells (HUVEC). A digest of the protocol:
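Cells (human umbilical vein endothelial, sub-confluent) receive test chemical; after 48 h they are fixed in 10% trichloroacetic acid, stained with 0.1% SRB and read at 560 nm. Activity is referenced to DMSO, fitting increases and decreases.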

For assay [16], the target named is Peroxisome proliferator-activated receptor gamma (Homo sapiens) (UniProt P37231). Put plainly: ATG_PPARg_TRANS: Attagene TRANS-FACTORIAL HepG2 Assay for human Peroxisome Proliferator-activated Receptor-gamma (PPARg) (AID 2283007; active = hit-call score of the fitted dose curve at least 0.9, where 1 is the maximum). A digest of the protocol: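 Read-out: reporter mRNA induction, detected by fluorescence after RT-PCR and capillary electrophoresis. Transiently transfected human HepG2 liver cells carrying a chimeric NR-Gal4 construct were dosed for 24 h; activity was fitted upward relative to DMSO.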

For assay [17], the target named is Nuclear receptor subfamily 1 group I member 2 (Homo sapiens) (UniProt O75469). The assay is described as follows: ATG_PXR_TRANS: Attagene TRANS-FACTORIAL HepG2 Assay for human Pregnane X Receptor (PXR) (AID 2283008; active = hit-call score of the fitted dose curve at least 0.9, where 1 is the maximum). A digest of the protocol: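 HepG2 transfected (FuGene 6) with GAL4-UAS reporter units + PXR-Gal4 chimera; dosed 24 h. Total RNA → oligo(dT) RT → PCR → 6-FAM primer extension → HpaI cut → CE. Gain-of-signal vs DMSO.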

Assay [18] deals with human Retinoic Acid Receptor gamma (RARg), RARG (gene 5916) (UniProt P13631). The assay is described as follows: ATG_RARg_TRANS: Attagene TRANS-FACTORIAL HepG2 Assay for human Retinoic Acid Receptor gamma (RARg) (AID 2283009; active = hit-call score of the fitted dose curve at least 0.9, where 1 is the maximum). A digest of the protocol: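 TRANS format measured activity of exogenous NR-GAL4 fusion (RARg) in transfected HepG2 liver cells after 24 h dosing. Induced reporter RNA was detected by RT-PCR/capillary electrophoresis fluorescence, analysed in the positive direction against DMSO.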

Assay [19] in a line: ATG_NRF2_ARE_CIS: Attagene CIS-FACTORIAL HepG2 Assay for human Nuclear Factor Erythroid 2 Related Factor 2 (NFR2) response to Antioxidant Response Elements (ARE) (AID 2282992). Particulars: HepG2 Attagene ARE/NRF2 reporter, transcription factor activity; actives raise or lower the signal. A digest of the protocol:
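Endogenous transcription factor activity in human liver HepG2 cells is tracked via a cis-element-driven reporter within a multiplexed set. mRNA induction is read by RT-PCR and capillary electrophoresis after 24 h, with DMSO as baseline.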

Assay [20] concerns the target human Peroxisome Proliferator-activated Receptor delta (PPARd), PPARD (gene 5467) (UniProt Q03181). Put plainly: ATG_PPARd_TRANS: Attagene TRANS-FACTORIAL HepG2 Assay for human Peroxisome Proliferator-activated Receptor delta (PPARd) (AID 2283002; active = hit-call score of the fitted dose curve at least 0.9, where 1 is the maximum). A digest of the protocol: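 Cell-based TRANS reporter: HepG2, transient MRTU transfection, 24 h exposure. Readout = reporter mRNA (RT-PCR/CE, 6-FAM). Gain-of-signal fit vs DMSO control.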

Structures are written as SMILES. Results filed as inconclusive are left out. Activity calls are given as the source filed them. The calls were made as follows, unless noted: active = hit-call score of the fitted dose curve at least 0.9, where 1 is the maximum; inactive = score below 0.9.

Chain of Myc proto-oncogene protein (Homo sapiens) (P01106 whole entry, looked up): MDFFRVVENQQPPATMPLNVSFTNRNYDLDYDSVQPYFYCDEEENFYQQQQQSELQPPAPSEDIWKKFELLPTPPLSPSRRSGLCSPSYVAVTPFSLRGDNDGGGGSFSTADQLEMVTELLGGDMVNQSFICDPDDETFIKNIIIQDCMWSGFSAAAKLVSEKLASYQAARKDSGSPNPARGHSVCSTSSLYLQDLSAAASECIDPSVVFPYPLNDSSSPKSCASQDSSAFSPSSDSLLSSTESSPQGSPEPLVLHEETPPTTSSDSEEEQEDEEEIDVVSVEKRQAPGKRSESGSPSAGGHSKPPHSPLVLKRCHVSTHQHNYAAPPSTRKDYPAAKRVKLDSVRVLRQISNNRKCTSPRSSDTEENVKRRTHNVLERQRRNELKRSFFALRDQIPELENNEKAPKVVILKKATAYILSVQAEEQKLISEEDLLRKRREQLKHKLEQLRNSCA
Chain of Nuclear receptor subfamily 1 group I member 2 (Homo sapiens) (O75469 whole entry, looked up, the tested form may be a part): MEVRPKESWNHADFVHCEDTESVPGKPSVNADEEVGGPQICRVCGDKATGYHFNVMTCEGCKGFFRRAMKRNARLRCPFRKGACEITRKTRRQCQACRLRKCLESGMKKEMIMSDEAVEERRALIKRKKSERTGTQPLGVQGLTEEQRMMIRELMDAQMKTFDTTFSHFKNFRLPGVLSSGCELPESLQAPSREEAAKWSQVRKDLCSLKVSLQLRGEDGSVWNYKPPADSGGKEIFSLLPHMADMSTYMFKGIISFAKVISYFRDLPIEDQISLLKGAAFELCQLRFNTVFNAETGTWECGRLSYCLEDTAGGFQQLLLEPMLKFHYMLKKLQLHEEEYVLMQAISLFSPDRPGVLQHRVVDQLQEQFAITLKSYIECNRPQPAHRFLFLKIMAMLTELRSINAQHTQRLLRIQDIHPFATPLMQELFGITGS
Chain of human Retinoic Acid Receptor gamma (RARg), RARG (gene 5916) (P13631 whole entry, looked up, the tested form may be a part): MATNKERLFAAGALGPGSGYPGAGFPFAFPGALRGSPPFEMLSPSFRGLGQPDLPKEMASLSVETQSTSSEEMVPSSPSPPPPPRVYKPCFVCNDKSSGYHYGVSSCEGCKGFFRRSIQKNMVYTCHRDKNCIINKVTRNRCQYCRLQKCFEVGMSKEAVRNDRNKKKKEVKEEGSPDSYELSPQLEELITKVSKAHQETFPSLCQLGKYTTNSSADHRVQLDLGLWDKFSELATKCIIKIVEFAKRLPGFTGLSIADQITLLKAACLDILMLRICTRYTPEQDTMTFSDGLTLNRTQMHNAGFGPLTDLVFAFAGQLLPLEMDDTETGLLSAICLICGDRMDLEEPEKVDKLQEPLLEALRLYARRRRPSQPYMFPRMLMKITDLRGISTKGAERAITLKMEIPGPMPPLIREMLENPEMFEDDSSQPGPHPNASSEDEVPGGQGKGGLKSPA
Chain of human Peroxisome Proliferator-activated Receptor alpha (PPARa), PPARA (gene 5465) (Q07869 whole entry, looked up, the tested form may be a part): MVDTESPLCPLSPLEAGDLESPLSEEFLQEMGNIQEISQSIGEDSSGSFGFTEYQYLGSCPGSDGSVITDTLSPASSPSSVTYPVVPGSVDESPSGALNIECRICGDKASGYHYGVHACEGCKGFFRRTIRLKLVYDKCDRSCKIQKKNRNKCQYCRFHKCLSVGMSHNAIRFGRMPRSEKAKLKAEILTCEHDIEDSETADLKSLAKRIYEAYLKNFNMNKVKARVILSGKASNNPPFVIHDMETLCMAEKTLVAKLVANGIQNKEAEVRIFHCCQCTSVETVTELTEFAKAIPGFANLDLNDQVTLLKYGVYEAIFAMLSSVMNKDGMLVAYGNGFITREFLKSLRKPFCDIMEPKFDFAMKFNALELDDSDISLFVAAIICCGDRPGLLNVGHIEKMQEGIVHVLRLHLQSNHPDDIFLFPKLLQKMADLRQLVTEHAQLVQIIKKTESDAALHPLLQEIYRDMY
Chain of Nuclear respiratory factor 1 (Homo sapiens) (Q16656 whole entry, looked up): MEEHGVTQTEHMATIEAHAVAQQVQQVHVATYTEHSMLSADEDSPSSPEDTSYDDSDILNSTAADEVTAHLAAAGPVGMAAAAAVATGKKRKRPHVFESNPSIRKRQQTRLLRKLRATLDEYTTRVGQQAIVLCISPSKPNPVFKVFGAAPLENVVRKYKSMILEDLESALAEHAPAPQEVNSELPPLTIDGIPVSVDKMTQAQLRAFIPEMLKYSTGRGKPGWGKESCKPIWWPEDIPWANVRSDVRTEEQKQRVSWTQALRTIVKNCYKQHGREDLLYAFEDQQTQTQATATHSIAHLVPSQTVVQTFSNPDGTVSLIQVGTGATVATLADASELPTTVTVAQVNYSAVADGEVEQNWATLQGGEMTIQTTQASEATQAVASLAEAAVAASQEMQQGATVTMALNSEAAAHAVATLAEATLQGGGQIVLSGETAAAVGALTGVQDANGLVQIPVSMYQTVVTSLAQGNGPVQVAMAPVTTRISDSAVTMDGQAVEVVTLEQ
Chain of human Peroxisome Proliferator-activated Receptor delta (PPARd), PPARD (gene 5467) (Q03181 whole entry, looked up): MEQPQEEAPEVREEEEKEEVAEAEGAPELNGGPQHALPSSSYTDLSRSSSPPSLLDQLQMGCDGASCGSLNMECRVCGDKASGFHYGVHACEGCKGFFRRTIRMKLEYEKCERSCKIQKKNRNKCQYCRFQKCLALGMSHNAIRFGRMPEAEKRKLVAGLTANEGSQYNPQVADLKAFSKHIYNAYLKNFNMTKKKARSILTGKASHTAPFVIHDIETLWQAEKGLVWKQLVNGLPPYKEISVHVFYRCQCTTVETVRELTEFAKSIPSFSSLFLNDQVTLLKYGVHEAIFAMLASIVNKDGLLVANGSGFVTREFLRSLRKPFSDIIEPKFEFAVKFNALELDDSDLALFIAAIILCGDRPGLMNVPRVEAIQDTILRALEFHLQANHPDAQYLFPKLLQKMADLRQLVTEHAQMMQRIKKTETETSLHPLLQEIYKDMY
Chain of Peroxisome proliferator-activated receptor gamma (Homo sapiens) (P37231 whole entry, looked up, the tested form may be a part): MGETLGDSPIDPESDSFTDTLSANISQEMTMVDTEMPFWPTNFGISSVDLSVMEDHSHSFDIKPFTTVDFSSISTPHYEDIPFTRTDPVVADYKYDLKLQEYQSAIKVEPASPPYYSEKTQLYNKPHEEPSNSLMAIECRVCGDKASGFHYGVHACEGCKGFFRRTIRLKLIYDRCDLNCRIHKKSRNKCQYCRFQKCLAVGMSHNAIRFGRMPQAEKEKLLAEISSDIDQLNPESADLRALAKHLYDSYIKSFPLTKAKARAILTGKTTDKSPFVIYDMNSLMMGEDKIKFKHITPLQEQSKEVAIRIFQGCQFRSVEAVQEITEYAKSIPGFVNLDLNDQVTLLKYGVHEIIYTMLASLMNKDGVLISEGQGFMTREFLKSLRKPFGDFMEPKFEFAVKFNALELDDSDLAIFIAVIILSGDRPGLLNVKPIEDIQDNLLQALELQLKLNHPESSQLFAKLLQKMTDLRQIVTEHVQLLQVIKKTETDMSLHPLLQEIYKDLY
Chain of Retinoic acid receptor alpha (Homo sapiens) (P10276 whole entry, looked up, the tested form may be a part): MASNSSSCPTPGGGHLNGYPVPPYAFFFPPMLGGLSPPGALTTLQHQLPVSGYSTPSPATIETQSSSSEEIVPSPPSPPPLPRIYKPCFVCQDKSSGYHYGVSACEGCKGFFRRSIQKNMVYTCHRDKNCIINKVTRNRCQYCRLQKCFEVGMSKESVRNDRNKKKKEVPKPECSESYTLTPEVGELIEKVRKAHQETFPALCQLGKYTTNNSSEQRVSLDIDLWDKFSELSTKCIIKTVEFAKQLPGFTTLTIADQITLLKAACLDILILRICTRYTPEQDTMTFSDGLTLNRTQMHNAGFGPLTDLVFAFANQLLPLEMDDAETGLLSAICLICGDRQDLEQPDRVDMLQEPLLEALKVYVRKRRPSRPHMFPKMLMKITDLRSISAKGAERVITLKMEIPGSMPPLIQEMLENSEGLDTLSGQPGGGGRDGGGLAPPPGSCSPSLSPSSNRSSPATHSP
Chain of Cellular tumor antigen p53 (Homo sapiens) (P04637 whole entry, looked up, the tested form may be a part): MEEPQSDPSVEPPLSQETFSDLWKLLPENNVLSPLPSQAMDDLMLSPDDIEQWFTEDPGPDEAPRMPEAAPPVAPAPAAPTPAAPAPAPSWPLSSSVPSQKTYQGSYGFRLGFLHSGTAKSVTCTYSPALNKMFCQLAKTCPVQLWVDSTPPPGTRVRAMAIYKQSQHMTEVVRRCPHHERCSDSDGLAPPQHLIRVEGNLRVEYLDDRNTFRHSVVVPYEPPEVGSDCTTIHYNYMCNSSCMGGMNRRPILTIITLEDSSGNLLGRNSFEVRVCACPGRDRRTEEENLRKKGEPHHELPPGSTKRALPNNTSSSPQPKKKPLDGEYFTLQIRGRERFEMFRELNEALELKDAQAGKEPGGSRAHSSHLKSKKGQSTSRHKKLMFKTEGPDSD
Chain of human Retinoic Acid Receptor beta (RARb), RARB (gene 5915) (P10826 whole entry, looked up): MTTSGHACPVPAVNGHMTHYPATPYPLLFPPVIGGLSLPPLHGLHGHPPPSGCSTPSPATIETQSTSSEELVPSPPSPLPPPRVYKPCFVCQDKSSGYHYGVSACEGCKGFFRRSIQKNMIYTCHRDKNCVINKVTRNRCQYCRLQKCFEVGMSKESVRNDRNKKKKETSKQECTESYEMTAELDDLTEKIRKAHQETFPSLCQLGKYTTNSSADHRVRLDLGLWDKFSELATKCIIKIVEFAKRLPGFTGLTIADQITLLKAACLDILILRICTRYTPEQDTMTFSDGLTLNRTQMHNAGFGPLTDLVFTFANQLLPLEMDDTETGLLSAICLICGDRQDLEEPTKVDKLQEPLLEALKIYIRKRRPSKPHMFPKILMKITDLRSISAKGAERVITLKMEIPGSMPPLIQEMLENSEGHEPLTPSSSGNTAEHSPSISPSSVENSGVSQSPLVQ

For the compound `NCC(F)(F)C(F)(F)C(F)(F)C(F)(F)C(F)(F)C(F)(F)C(F)(F)C(F)(F)F`, the outcome in assay [1], in assay [2], in [3], in assay [4], in assay [5] and in [6] was inactive. Also, the outcome in assay [7], in assay [8], in [9], in assay [10], in assay [11] and in assay [12] was inactive. Moreover, the compound was classed as inactive in assay [13], in [14], in assay [15], in [16], in [17] and in assay [18].
Take `CC1=CCC2C(=O)OC(=O)C2C1` (centres undefined): the call in assay [1], in assay [2], in assay [3], in assay [4], in assay [19] and in assay [5] was inactive. The compound was classed as inactive in assay [11] and in assay [18].
Consider `CO[Si](C)(CCC(F)(F)C(F)(F)C(F)(F)C(F)(F)C(F)(F)C(F)(F)F)OC`, for which the result in [1], in assay [2], in assay [3], in assay [4], in [19] and in assay [5] was inactive. The result in assay [7], in [8], in assay [9], in assay [10], in assay [11] and in assay [20] was inactive. In addition, the result in assay [12], in assay [15], in assay [16], in assay [17] and in [18] was inactive.
The AC50 is the concentration at which the activity in the assay is half-maximal. With `CCCCCCCC/C=C\CCCCCCCC(=O)OCC(O)CO` (centres undefined), the compound was called inactive in assay [1], in assay [2], in [3], in assay [4], in assay [5] and in assay [20]. In addition, the result in assay [17] was inactive. The values for the AC50 in assay [19], in assay [11] and in [16] were 68.4 µM (active), 27.7 µM (active) and 27.3 µM (active), respectively.
As for `CCN(CC)c1ccc(C=O)cc1`, the compound was called inactive in [1], in [2], in [3], in [4], in [19] and in [5]. In addition, the outcome in assay [7], in assay [8], in assay [9], in [10], in assay [20] and in assay [12] was inactive. In addition, the outcome in assay [15] and in [16] was inactive. Moreover, in [17], the half-maximal activity concentration (AC50) was 27.7 µM (active).
For the compound `CC1CCCCC1`, the call in assay [1], in assay [2], in [3], in [4], in [19] and in [5] was inactive. Also, the compound was called inactive in assay [11], in [14], in assay [16], in assay [17] and in [18].

Source of the values: PubChem BioAssay (EPA / NIEHS).
